Most compounds without a hit are left out; they make up all but 3.7% or so of the library.
ATXN2 expr inh – reduces ATXN2 reporter expression in HEK-293 cells; HEK-293 ATXN2-luciferase reporter, luminescence, 24 h; Potency, µM (doses to about 57 µM), for inactives: at the highest dose activity change, negative = inhibition, most hits filed as inhibitors; 0.72% of 360,000 active; AID 1745845; further: on the % scale 0 is the no-effect control and ±100 the full control effect; nearly all actives have a fitted effect of over 55% in size
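qHTS (up to 57 uM final) was run with 24 h compound exposure of reporter cells at 37 °C. Each well was multiplexed: SteadyGlo luminescence measured ATXN2-luciferase expression after a fluorogenic Gly-Phe-AFC viability readout (25 uM final).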
GLP1R ag – agonists of human GLP-1 receptor; 0.007% of 380,000 active; Potency, µM (highest dose often 45.6 µM), for inactives: at the top dose activation, usual class: activators; AID 624172; P43220; HEK293 GLP-1R CRE-luciferase, luminescence, 4-6 h; cells express a hypersensitive GLP-1R form; further: % of control where 0% means no effect
Target sequence (P43220 whole entry, looked up): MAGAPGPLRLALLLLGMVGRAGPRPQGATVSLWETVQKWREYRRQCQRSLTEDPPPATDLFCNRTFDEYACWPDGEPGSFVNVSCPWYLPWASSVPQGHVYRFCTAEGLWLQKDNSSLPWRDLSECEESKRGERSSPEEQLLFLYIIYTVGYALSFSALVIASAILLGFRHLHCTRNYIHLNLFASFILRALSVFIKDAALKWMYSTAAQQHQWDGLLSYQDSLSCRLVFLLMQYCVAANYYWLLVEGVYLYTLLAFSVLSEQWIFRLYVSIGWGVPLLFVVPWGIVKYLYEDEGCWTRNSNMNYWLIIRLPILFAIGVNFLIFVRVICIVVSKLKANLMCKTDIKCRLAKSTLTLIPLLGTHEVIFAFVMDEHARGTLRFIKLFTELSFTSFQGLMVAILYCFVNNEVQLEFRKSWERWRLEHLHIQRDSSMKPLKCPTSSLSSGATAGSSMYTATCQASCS
S2 tox – viability counter-screen for ATXN expression inhibitors; S2 cells (HEK-293 line with an ATXN2-luciferase reporter) viability, CellTiter-Fluor protease fluorescence, 24 h; Potency, µM (titrated, usually from 56.7 µM), most hits filed as cytotoxic; 0.49% of 400,000 active; AID 651635; further: nearly all actives have a fitted effect of over 40% in size
GLP1R inv ag – inverse agonists of human GLP-1 receptor; P43220; HEK293 GLP-1R CRE-luciferase, luminescence, 24 h; GLP-1R form is constitutively active; Potency, µM (doses to about 38.3 µM), inactives show at the highest dose activity change, negative = inhibition, most hits filed as inhibitors; 1.6% of 410,000 active; further: on the % scale 0 is the no-effect control and ±100 the full control effect; nearly all actives have a fitted effect of over 55% in size
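Using stably transfected HEK293 (constitutively active GLP-1R, cAMP-luciferase reporter), compounds were incubated 24 hr and luciferase measured by luminescence.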
HepG2 viability – counter-screen for TGF-b inhibitors: cytotoxicity in HepG2 cells | HepG2 CAGA-GFP viability, ATP luminescence, 18 h | Potency, µM (titrated, usually from 46.1 µM), for the others: at the top dose activity change, negative = cytotoxicity, most hits filed as cytotoxic | 0.76% of 410,000 active | AID 588856
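CellTiter-Glo luminescence gave cytotoxicity after 18 hours at 37 degrees C. The cells were HepG2 CAGA-GFP in 1% FBS DMEM, stimulated with 500 pg/mL TGF-beta after compound addition. %Activity was normalised to no-cell wells (complete cell-killing) and DMSO (no toxicity), and curves were fitted and classified.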
TGFb SMAD3 inh – blocks TGF-b signaling; HepG2 CAGA-GFP TGF-b/SMAD3 reporter, GFP fluorescence, 18 h; TGF-beta stimulated, 500 pg/mL final; Potency, µM (top dose mostly 46.1 µM), inactives show at the top dose activity, negative = inhibition, usual class: inhibitors; 1.2% of 410,000 active; further: on the % scale 0 is the no-effect control and ±100 the full control effect; nearly all actives have a fitted effect of over 65% in size
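Inhibition of TGF-beta-driven CAGA-GFP reporter expression in HEPG2 cells is measured by cellular GFP fluorescence after 18 h stimulation with 500 pg/mL recombinant TGF-beta in 1% FBS medium at 37 degrees C.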
* = called active by the depositor; i = inactive; ? = inconclusive; · = not tested or not shown; ! = repeats disagree; [ ] = dose if it differs, or a comment. The call rests on the fitted dose curve; in most records, active means well fitted curve in the direction sought with a large enough effect; inconclusive means small, poorly fitted or top-dose-only effect, or another doubt; inactive means no such curve, though single readings can be large; an effect the other way counts as inactive or inconclusive. Potency means the concentration at half of the fitted maximal effect.

SMILES	ATXN2 expr inh	GLP1R ag	S2 tox	GLP1R inv ag	HepG2 viability	TGFb SMAD3 inh
Cc1ccsc1/C=C/C1=Cc2c(sc(NC(=O)CSc3n[nH]c(N)n3)c2C#N)C(C)(C)C1	?	0%	i	0%	13µM*	10µM*
C=CCN=c1scc(-c2ccc3c(c2)NC(=O)CO3)n1/N=C(\C)c1ccccn1	?	6%	i	-30%	-42%	11µM*
CCOc1cc(/C=C/c2ccc3cccc([N+](=O)[O-])c3n2)ccc1OCC(=O)N(C)C	?	13%	?	-12%	-30%	2%
CCC(CC)C1C(C#N)=C(N)Oc2n[nH]c(-c3ccccc3)c21 (stereo not drawn)	?	2%	i	0%	8.9µM*	?
CN(C(=O)c1cnc(N2CCN(c3ncccn3)CC2)c2ccccc12)c1ccc(Cl)cc1	?	0%	i	2%	10%	5%
COc1cccc(NC(=O)c2cccc(S(=O)(=O)N3CCN(Cc4ccccc4)CC3)c2)c1	-14%	6%	i	6.3µM*	-4%	-8%
Fc1ccc(C(NCCc2ccc(Cl)cc2)c2nnc(-c3ccccc3)o2)c(Cl)c1 (stereo not drawn)	-8%	·	i	10µM*	-7%	?
C[C@H](CO)N1C[C@H](C)[C@@H](CN(C)C(=O)Nc2ccc(C(F)(F)F)cc2)Oc2c(NC(=O)NC3CCCCC3)cccc2C1=O	?	-3%	28µM*	?	-32%	?
N=c1n(CCN2CCCCC2)c2ccccc2n1CC(O)COc1ccc(Cl)cc1Cl (stereo not drawn)	·	·	·	?	10µM*	7.1µM*
O=S(=O)(NCCc1csc(-c2ccc(F)cc2)n1)c1ccc(Cl)cc1	16µM*	·	?	11µM*	-24%	?
COc1cc2ccccc2cc1C(=O)Nc1ccc(C)cc1	·	7%	i	?	-61%	?
O=C(NCc1nc(-c2ccc(C(F)(F)F)cc2)no1)Nc1ccc(OC(F)(F)F)cc1	?	0%	?	2.8µM*	-90%	11µM*
C=C1NN(CC2CC2)C(=O)N1c1ccc(OCc2ccccc2)cc1	·	·	·	·	-34%	-2%
O=C1C[C@H](c2ccc(-c3ccccc3)cc2)N1S(=O)(=O)c1ccccc1[N+](=O)[O-]	·	·	·	·	-9%	-24%
Cc1cccc2cc(CN(Cc3ccccc3)C(=O)c3cccc(F)c3)c(Cl)nc12	-21%	-2%	i	11µM*	-18%	-24%
COCCNC(=O)CSc1nc(-c2ccc(OC)c(OC)c2)cc(C(F)(F)F)n1	9%	23%	?	22%	17%	-12%
Cc1onc(-c2c(Cl)cccc2Cl)c1C(=O)N/N=C(\N)COc1ccc(Cl)cc1	?	-13%	?	0%	-64%	6.3µM*
Cc1ccc(-n2cc(CNCCCn3ccnc3C)c(-c3ccc(F)cc3)n2)cc1	-22%	-8%	?	2%[0.307 µM]	13µM*	?
Cc1cccc(N2CCN(C(=O)c3ccc4c(c3)OCCO4)CC2)c1C	-23%	0%	i	-29%[7.66 µM]	-29%	-19%
C=CC[n+]1c(/C=C2\C=Cc3cc(C)ccc3N2CC)ccc2ccccc21	·	-7%	7.9µM*	?	14µM*	4µM*
CCCN(C(=O)c1coc(=O)c2ccccc12)c1ccccc1C	-15%	-1%	i	?	-9%	-21%
COc1cc(CNc2nc(C)c(-c3ccn(CC4CCCN(C)C4)n3)s2)ccc1F (stereo not drawn)	·	·	i	·	·	·
COc1ccc(NC(=O)C2CCCN(C(=O)c3cnn(-c4ccccc4)c3-n3cccc3)C2)cc1 (stereo not drawn)	-18%	·	?	?	-21%	?
COc1ccccc1-c1cc(C(F)(F)F)nc(S(=O)(=O)CCCC(=O)Nc2ccc(F)c(Cl)c2)n1	1%	·	i	0%	-4%	0%
O=C(CSc1ncnc2c1nnn2Cc1ccc(F)cc1)NCC1CCCO1 (stereo not drawn)	-11%	0%	i	13µM*	-9%	-30%

Screening data (PubChem BioAssay)
